A selection: hits, their analogues and other compounds. The true share with any hit is near 0.52%.
Vif-A3F inh: blocks the Vif interaction with APOBEC3F. HeLa A3F-eYFP + Vif (tagged APOBEC3F with the HIV-1 protein that degrades it), YFP fluorescence increase. Potency, µM (highest dose often 46.1 µM), for inactives: top-dose activity, negative = active. hit rate 0.2% among 390,000. AID 602313; note: % of control where 0% means no effect; nearly all actives have a fitted effect of over 65% in size
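HeLa cells stably expressing Vif plus C-terminally eYFP-tagged A3F were seeded, incubated overnight at 37 deg C, dosed with compound, incubated overnight again at 37 deg C. Yellow fluorescence (Ex 488/Em 500-530) reported blocked Vif-mediated A3F-eYFP degradation.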
Epigenetic derep: regulators of epigenetic silencing causing reporter derepression in mouse cells | Potency, µM (highest dose often 53.9 µM), for the others: at the top dose GFP activation, most hits filed as activators | murine LDR cells, GFP reporter derepression, 30 h | AID 1865 | hit rate 0.2% among 280,000; note: % of control where 0% means no effect; nearly all actives have a fitted effect of over 60% in size
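Readout is the number of GFP-expressing murine LDR cells, counted by cytometry following washing. Cells were treated with compound for 30 h at 37 C; the stably integrated CMV-GFP locus is normally silent.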
PINK1 modulator: changes PINK1 expression; PINK1 immunofluorescence, high-content cytometry, 24 h; Potency, µM (highest dose often 76.6 µM), inactives show at the top dose activation (PINK1 increase), hits mostly activators; hit rate 0.2% among 410,000; AID 624263; active = well fitted activation curve with a large enough effect; inconclusive = small, poorly fitted or top-dose-only effect; cell line not stated here; note: % of control where 0% means no effect; nearly all actives have a fitted effect of over 65% in size
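Measures PINK1 amount and localization on or inside mitochondria by immunofluorescence. Stable cells get compounds at 5 concentrations for 24 hours before fixation and staining; CCCP controls included.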
Vif-APOBEC3G blk: blocks the Vif interaction with human APOBEC3G | Q9HC16 | HeLa A3G-eYFP + Vif (tagged APOBEC3G with the HIV-1 protein that degrades it), YFP fluorescence, overnight | Potency, µM (highest dose often 46.1 µM), for inactives: at the highest dose activity, negative = active, most hits filed as inhibitors | hit rate 0.076% among 410,000; note: % is set by controls: 0 for no effect and ±100 for the full control effect; nearly all actives have a fitted effect of over 60% in size
Target sequence (Q9HC16 whole entry, looked up): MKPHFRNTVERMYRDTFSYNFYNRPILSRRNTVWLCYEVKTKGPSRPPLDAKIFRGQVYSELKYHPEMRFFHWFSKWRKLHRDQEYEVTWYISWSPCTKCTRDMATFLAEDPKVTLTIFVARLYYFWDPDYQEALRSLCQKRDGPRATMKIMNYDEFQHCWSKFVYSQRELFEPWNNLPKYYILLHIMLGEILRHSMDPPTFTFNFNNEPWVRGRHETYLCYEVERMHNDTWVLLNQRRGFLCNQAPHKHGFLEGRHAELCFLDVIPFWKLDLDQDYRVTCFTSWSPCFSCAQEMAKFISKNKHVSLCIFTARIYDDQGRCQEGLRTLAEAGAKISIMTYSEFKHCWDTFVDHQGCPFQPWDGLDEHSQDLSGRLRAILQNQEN
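Read-out is eYFP fluorescence (Ex 488/Em 500-530) from Vif-expressing HeLa A3G-eYFP cells; more signal means A3G escaped Vif-mediated degradation. Cells plated overnight, compound pinned in, incubated overnight at 37 deg C.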
Starred values were filed as active, the others as inactive; i = inactive; ? = inconclusive; . = no result given; [ ] = remark or other dose. Unless noted, calls come from the whole dose curve; as a rule, active = well fitted curve in the direction sought with a large enough effect; inconclusive = small, poorly fitted or top-dose-only effect, or another doubt; inactive = no such curve, though single readings can be large; an effect the other way counts as inactive or inconclusive. Potency is the fitted concentration of half-maximal effect.

SMILES | Vif-A3F inh | Epigenetic derep | PINK1 modulator | Vif-APOBEC3G blk
OC1(c2cccnc2)CCN(Cc2ccc3c(c2)CN(Cc2ccc(F)c(F)c2)CCO3)CC1 | . | . | -1.3% | .
O=C(NC(=O)c1ccccc1O)c1ccc(C(F)(F)F)cc1 | 3.9% | 0.0% | 31.6µM* | -4.0%
NC1=NC(=O)/C(=C/c2c(OS(=O)(=O)c3ccc(Cl)cc3)ccc3ccccc23)S1 | -14.8% | -1.9% | 12.6µM* | -1.5%
O=C(NCCc1ccc(Cl)cc1)c1ccc2nc[nH]c2c1 | 7.7% | 1.1% | -0.5% | 0.0%
CN(c1ccccc1)S(=O)(=O)c1ccc(Cl)c(C(=O)Nc2ccc(-c3nc4ccccc4[nH]3)cc2)c1 | -1.2% | -1.1% | 11.2µM* | -23.1%
CC1CCN(S(=O)(=O)c2ccc3nc(Nc4cccc(F)c4)ccc3c2)CC1 | ? | 4.1% | 15.8µM* | -13.1%
O=C(Nc1ccc(Cl)cc1)Nc1nnc(CSCc2ccc(Cl)cc2)s1 | -5.6% | 0.0% | 11.2µM* | -10.1%
COc1ccc(NC(=O)NC(C)c2ccncc2)cc1OC (stereo not given) | -4.1% | 0.0% | 11.2µM* | 1.0%
CC[N+](C)(C)c1ccc(/C=C/c2ccc3ccccc3n2)cc1 | . | . | 5.01µM* | -4.6%
CN(/N=C/c1ccc(N(C)C)cc1)C1=NS(=O)(=O)c2ccccc21 | i | . | ? | 4.47µM*
Cc1ccc(C(=O)NCCc2nnc3n2CCN(Cc2cc(C)cc(C)c2)CC3)cc1 | . | . | -0.7% | .
COCCN1C(=O)/C(=C/c2ccc(N3CCCC3)cc2C)SC1=S | ? | 2.82µM* | 22.4µM* | ?
O=C(NNc1ncnc2sccc12)c1ccc(Cl)cc1 | 4.1% | -1.0% | -0.5% | -1.0%
O=C(NC1CCCCC1)C(c1ccc(F)cc1)N(Cc1ccco1)C(=O)Cn1nnc2ccccc21 (stereo not given) | 0.5% | 0.0% | 14.1µM* | -4.6%
COc1cc(-c2ccc(Cl)cn2)cc2c1OCCN(C(=O)c1ccccc1-n1cccn1)C2 | . | . | 1.7% | .
CCCCn1c(N)c(N(CCC(C)C)C(=O)Cc2ccc(S(=O)(=O)N3CCOCC3)s2)c(=O)[nH]c1=O | 3.8% | . | -0.9% | 0.2%
Cc1nc(NCc2c(C)nn(C)c2Cl)sc1-c1ccn(CC2COc3ccccc3O2)n1 (stereo not given) | . | . | -0.5% | .
CC(=O)c1ccccc1-c1ccc2c(c1)CC(CNC(=O)c1ccnc(Cl)c1)O2 (stereo not given) | . | . | 1.6% | .
CC(NC(=O)c1cc(F)ccc1F)c1nnc2n1CCN(Cc1ccco1)CC2 (stereo not given) | . | . | 0.9% | .
CC1=C(C(=O)Nc2ccccc2)C(c2ccc(C)cc2)N=C(Nc2nc3ccccc3o2)N1 (stereo not given) | 10µM* | -0.4% | 22.1%[38.3 µM] | ?
O=C(NC[C@@H]1CCCN2CCCC[C@H]12)c1cnn(-c2nccc(-c3cc4ccccc4o3)n2)c1C1CC1 | . | . | 0.9% | .
CCOCCCNc1nc2c(C)cccn2c(=O)c1/C=C1\SC(=S)N(CC(C)C)C1=O | ? | 11.8% | 4.9% | -27.7%
CCn1ccnc1CN1CCCC(C(=O)c2ccc3cc(OC)ccc3c2)C1 (stereo not given) | ? | 0.0% | 5.3% | -0.2%
O=C(Oc1ccc2c(c1)OCO2)c1ccc(Br)c(S(=O)(=O)N2CCOCC2)c1 | -5.1% | 0.0% | 11.2µM* | 2.8%
COc1ccc(NC(=O)CSc2nc3ccccc3cc2Cc2ccccc2)cc1 | 0.9% | 1.3% | 11.2µM* | 0.6%
SMILES | Vif-A3F inh | Epigenetic derep | PINK1 modulator | Vif-APOBEC3G blk
OC1(c2ccc3c(c2)CN(Cc2ccco2)CCO3)CCN(c2ccccc2F)CC1 | . | . | -0.4% | .
COc1cccc(C2c3c(oc4ccc(Cl)cc4c3=O)C(=O)N2c2cc(C)on2)c1OC (stereo not given) | 0.3% | 2.2% | 12.6µM* | 0.9%
Cc1noc(C)c1C(=O)Nc1sc(C)c(-c2ccccc2)c1C#N | 1.9% | 1.8% | 28.2µM* | -0.2%
Cc1ccc(S(=O)(=O)C(C#N)c2nc3ccccc3nc2N2CCCC2)cc1 (stereo not given) | 22.4µM* | -0.9% | 6.2% | ?
COc1cc(/C=C2\SC(=S)N(Nc3ccccc3)C2=O)ccc1O | ? | 0.0% | 0.6% | ?
CCOC(=O)c1c(/N=C/N(C)C)sc(C)c1C | -2.2% | -0.4% | -1.2% | 0.8%
CCCCNc1ccc2c3c(cccc13)C(=O)N(CCCC)C2=O | -39.2% | 3.16µM* | ? | 3.6%
COc1cc(-c2c(OC)cccc2OC)cc2c1OCCN(Cc1cn[nH]c1-c1ccc(Cl)cc1)C2 | . | . | -0.4% | .
Cc1cccc(C(=O)Nc2sc(C)c(-c3ccccc3)c2C#N)c1 | -2.4% | 0.1% | 2.0% | 1.5%
CC(=O)N1CCc2nc3sc(C(=O)c4ccc(F)cc4)c(N)c3c(C(F)(F)F)c2C1 | 12.6µM* | ? | 3.4% | ?
CCc1c(C)nc(SCC(=O)c2cccs2)c(C#N)c1C | ? | 9.2% | 6.6%[38.3 µM] | 12.6µM*
O=C1CC(N(CCc2ccccc2)C(=S)Nc2ccccc2)C(=O)N1c1ccccc1 (stereo not given) | ? | 1.0% | 25.1µM* | -15.2%
CN(C)c1ccc(/C=C/c2ccnc3c([N+](=O)[O-])cccc23)cc1 | . | . | -0.1% | -11.5%
COc1ccc(-c2cn3c(C)c(C(=O)Nc4cc(NC(C)=O)ccc4OC)sc3n2)cc1 | -10.1% | 3.0% | 10µM* | -27.7%
COc1cc(OC)c(/C=C/c2cc(/C=C/c3c(OC)cc(OC)cc3OC)[n+](C)c3ccccc23)c(OC)c1 | . | . | 39.8µM* | -12.5%
CC(C)Oc1ccc(C(=O)NCC2Cc3cc(F)cc(-c4cnccn4)c3O2)cc1 (stereo not given) | . | . | 0.8% | .
COCc1cc(CN2CCN(C)CC2)c(O)c2ncccc12 | 1.9% | ? | 17.2% | -4.7%
O=C(NCCc1ccccn1)C1CC12CCN(C(=O)c1c(F)cccc1Cl)CC2 (stereo not given) | . | . | 0.8% | .
O=C(Nc1ccc(Br)cc1)c1cccc(S(=O)(=O)Nc2cnc3ccccc3c2)c1 | 6.8% | -3.2% | ? | -6.2%
Cc1ccc2[nH]cc(/C=C/c3cc[n+](C)cc3)c2c1 | ? | . | 3.55µM* | ?
CN(C)CC(C)(O)c1ccc2c(c1)CN(Cc1cnn(-c3ccccc3)c1)CCO2 (stereo not given) | . | . | 0.5% | .
CC(=O)NC(c1cc(Cl)c2cccnc2c1O)C(C)C (stereo not given) | 8.91µM* | . | 5.4% | -5.6%
COc1ccc2[nH]c3c(c2c1)CCNC3C1CC=C(C)CC1 (stereo not given) | 2.9% | 0.0% | 9.5% | ?
CC(C)c1c(C(=O)N2CCCCC2c2cccnc2)cnn1-c1nccc(-c2cccs2)n1 (stereo not given) | . | . | -0.2% | .
CC(C)N1CCc2c(sc(NC(=O)c3cc(-c4cccs4)nc4ccccc34)c2C(N)=O)C1 | ? | 17.8µM* | 0.6% | 7.08µM*
CCCNC(=O)c1cc(-c2ccc(Br)cc2)on1 | 0.1% | 0.0% | 5.0% | 1.0%
Cc1c(C(=O)NCc2nccs2)cnn1-c1ncc2c(n1)-c1ccccc1CC2 | . | . | 1.5% | .
O=C(NCc1ccc(OC(F)(F)F)cc1)c1cccc2c1C(=O)c1ccc(N3CCC(Cc4ccccc4)CC3)cc1S2(=O)=O | ? | . | 15.8% | -9.0%
O=c1oc2c3c4c(cc2c(C(F)(F)F)c1CCN1CCOCC1)CCCN4CCC3 | 7.94µM* | ? | 21.9% | ?

Screening results deposited in PubChem by National Center for Advancing Translational Sciences (NCATS).
